Data from PubChem BioAssay (NCATS).
Results filed as inconclusive are left out. Calls of active or inactive are those of the source. Calls follow the shape of the dose curve; as a rule, active = well fitted cell-killing curve with a large enough effect; inconclusive = small, poorly fitted or top-dose-only effect, or effect the other way; inactive = flat fitted curve, though single readings scatter.

Columns and labels:
Experiment in all cases: Primary qHTS to identify gynecologic anti-cancer compounds using libraries of approved drugs and bioactive compounds (AID 1345084); also: nearly all actives have a fitted effect of over 55% in size
Hek293T = conditions: Gynecologic cancer cell panel viability, ATPlite luminescence, 48 h, control line for the selectivity index; series mostly up to 57.5 µM
Outline: (§1)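 Measured: luminescence after ATPlite addition (15 min, RT). Exposure: 48 h, 37 C, 5% CO2.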

JEG-3 = conditions: Gynecologic cancer cell panel viability, ATPlite luminescence, 48 h; series mostly up to 57.5 µM
Outline: as §1

OV90 = conditions: Gynecologic cancer cell panel viability, ATPlite luminescence, 48 h; series mostly up to 57.5 µM
Outline: as §1

PA-1 = conditions: Gynecologic cancer cell panel viability, ATPlite luminescence, 48 h; series mostly up to 57.5 µM
Outline: as §1

SKOV3 = conditions: Gynecologic cancer cell panel viability, ATPlite luminescence, 48 h; series mostly up to 57.5 µM
Outline: as §1

Tov-21-G = conditions: Gynecologic cancer cell panel viability, ATPlite luminescence, 48 h; series mostly up to 57.5 µM
Outline: as §1

Tov112D = conditions: Gynecologic cancer cell panel viability, ATPlite luminescence, 48 h; series mostly up to 57.5 µM
Outline: as §1
% is scaled to controls: 0 for no effect and ±100 for the full control effect.

COC(=O)C1=CO[C@@H](O[C@@H]2O[C@H](CO)[C@@H](O)[C@H](O)[C@H]2O)[C@@H]2[C@@](C)(O)[C@@H](O)C[C@]12O
inactive: Potency (Hek293T) | Potency (JEG-3) | Potency (OV90) | Potency (PA-1) | Potency (SKOV3) | Potency (Tov-21-G) | Potency (Tov112D)

COc1cccc(-n2nc(C(=O)O)cc2-c2ccc(C3CCCCC3)c(Cl)c2)c1
inactive: Potency (Hek293T) | Potency (JEG-3) | Potency (OV90) | Potency (PA-1) | Potency (SKOV3) | Potency (Tov-21-G) | Potency (Tov112D)

C[C@@H]1O[C@@H](O[C@H]2[C@H](O)[C@@H](O)[C@H](OC[C@H]3O[C@@H](OC(=O)[C@]45CCC(C)(C)C[C@H]4C4=CCC6[C@@]7(C)C[C@H](O)[C@H](O[C@@H]8O[C@H](CO)[C@@H](O)[C@H](O)[C@H]8O)[C@@](C)(C(=O)O)C7CC[C@@]6(C)[C@]4(C)CC5)[C@H](O[C@@H]4O[C@H](CO)[C@@H](O)[C@H](O)[C@H]4O)[C@@H](O)[C@@H]3O)O[C@@H]2CO)[C@H](O)[C@H](O)[C@H]1O (stereo partly drawn)
inactive: activity change, negative = cytotoxicity (Hek293T) 3.11% [at 6.55 µM] | activity change, negative = cytotoxicity (JEG-3) -3.92% [at 6.55 µM] | activity change, negative = cytotoxicity (OV90) 0.564% [at 6.55 µM] | activity change, negative = cytotoxicity (PA-1) 15.2% [at 6.55 µM] | activity change, negative = cytotoxicity (SKOV3) 8.21% [at 6.55 µM] | activity change, negative = cytotoxicity (Tov-21-G) 6.93% [at 6.55 µM] | activity change, negative = cytotoxicity (Tov112D) 5.3% [at 6.55 µM]

NCCCC[C@H](NC(=O)[C@@H]1Cc2ccccc2CN1C(=O)CCC(=O)c1ccccc1)C(=O)NCC(c1ccccc1)c1ccccc1
inactive: Potency (Hek293T) | Potency (JEG-3) | Potency (OV90) | Potency (PA-1) | Potency (SKOV3) | Potency (Tov-21-G) | Potency (Tov112D)

COc1cc(C/C(=C/NC(C)=O)N(CC(=O)Cc2ccccc2)C(C)=O)cc2c1OCO2
inactive: Potency (Hek293T) | Potency (JEG-3) | Potency (OV90) | Potency (PA-1) | Potency (SKOV3) | Potency (Tov-21-G) | Potency (Tov112D)

CC1(C)C(=O)C(C)(C)c2cc(C(=O)Nc3ccc(C(=O)O)cc3)ccc21
inactive: Potency (Hek293T) | Potency (JEG-3) | Potency (OV90) | Potency (PA-1) | Potency (SKOV3) | Potency (Tov-21-G) | Potency (Tov112D)

O=C(O[C@@H]1O[C@H](CO)[C@@H](O)[C@H](O)[C@H]1O)c1c(O)cc(O)cc1/C=C/c1ccccc1
inactive: Potency (Hek293T) | Potency (JEG-3) | Potency (OV90) | Potency (PA-1) | Potency (SKOV3) | Potency (Tov-21-G) | Potency (Tov112D)

CC1(C)NC2N(C1=O)c1ccccc1C2(O)CC(C(=O)O)n1cnc2ccccc2c1=O (stereo not drawn)
inactive: Potency (Hek293T) | Potency (JEG-3) | Potency (OV90) | Potency (PA-1) | Potency (SKOV3) | Potency (Tov-21-G) | Potency (Tov112D)

CC1=CC(=O)CC(C)(C)C1(O)CCC(C)O (stereo not drawn)
inactive: Potency (Hek293T) | Potency (JEG-3) | Potency (OV90) | Potency (PA-1) | Potency (SKOV3) | Potency (Tov-21-G) | Potency (Tov112D)

COc1ccccc1CC(C(=O)O)N(C)C(=O)c1ccccc1 (stereo not drawn)
inactive: Potency (Hek293T) | Potency (JEG-3) | Potency (OV90) | Potency (PA-1) | Potency (SKOV3) | Potency (Tov-21-G) | Potency (Tov112D)

OCC1OC(Oc2cc(O)c3c(c2)OC(c2ccc(O)cc2)C(O)C3)C(O)C1O (stereo not drawn)
inactive: Potency (Hek293T) | Potency (JEG-3) | Potency (OV90) | Potency (PA-1) | Potency (SKOV3) | Potency (Tov-21-G) | Potency (Tov112D)

Clc1ccc(CN[C@H]2CCN(c3ncc(Br)cn3)C2)c(Cl)c1
inactive: Potency (Hek293T) | Potency (JEG-3) | Potency (OV90) | Potency (PA-1) | Potency (SKOV3) | Potency (Tov-21-G) | Potency (Tov112D)

CC[C@H]1OC(=O)[C@H](C)[C@@H](OC2C[C@@](C)(OC)[C@@H](O)[C@H](C)O2)[C@H](C)[C@@H](OC2O[C@H](C)C[C@H](NC)[C@H]2O)[C@](C)(O)C[C@@H](C)CN(C)[C@H](C)[C@@H](O)[C@]1(C)O (stereo partly drawn)
inactive: Potency (Hek293T) | Potency (JEG-3) | Potency (OV90) | Potency (PA-1) | Potency (SKOV3) | Potency (Tov-21-G) | Potency (Tov112D)

CC1OC(OC2C(CO)OC(OCC3OC(OC(=O)C45CCC(C)(C)CC4C4=CCC6C7(C)CCC(OC8OC(C(=O)O)C(O)C(OC9OC(CO)C(O)C(O)C9O)C8O)C(C)(C)C7CCC6(C)C4(C)CC5)C(O)C(O)C3O)C(O)C2O)C(O)C(O)C1O (stereo not drawn)
inactive: activity change, negative = cytotoxicity (Hek293T) 6.6% [at 6.55 µM] | activity change, negative = cytotoxicity (JEG-3) 9.3% [at 6.55 µM] | activity change, negative = cytotoxicity (OV90) 0.685% [at 6.55 µM] | activity change, negative = cytotoxicity (PA-1) 14.3% [at 6.55 µM] | activity change, negative = cytotoxicity (SKOV3) 21% [at 6.55 µM] | activity change, negative = cytotoxicity (Tov-21-G) 0.671% [at 6.55 µM] | activity change, negative = cytotoxicity (Tov112D) 0.769% [at 6.55 µM]

COc1cc(/C=C/C(=O)OC[C@H]2O[C@H](O[C@]3(CO)O[C@H](CO)[C@@H](O)[C@@H]3O)[C@H](O)[C@@H](O)[C@@H]2O)cc(OC)c1O
inactive: Potency (Hek293T) | Potency (JEG-3) | Potency (OV90) | Potency (PA-1) | Potency (SKOV3) | Potency (Tov-21-G) | Potency (Tov112D)

C/C=C/C=C/C(CC(=O)O)Nc1ccc(C=O)cc1 (stereo not drawn)
inactive: Potency (Hek293T) | Potency (JEG-3) | Potency (OV90) | Potency (PA-1) | Potency (SKOV3) | Potency (Tov-21-G) | Potency (Tov112D)

CC(=O)OC[C@@]12[C@H](O)C[C@]3(C)C(=CCC4[C@@]5(C)CC[C@H](O[C@@H]6O[C@H](C(=O)O)[C@@H](O[C@@H]7O[C@H](CO)[C@@H](O)[C@H](O)[C@H]7O)[C@H](O)[C@H]6O[C@@H]6O[C@H](CO)[C@@H](O)[C@H](O)[C@H]6O)[C@](C)(CO)C5CC[C@]43C)[C@@H]1CC(C)(C)[C@@H](OC(C)=O)[C@@H]2O (stereo partly drawn)
inactive: activity change, negative = cytotoxicity (Hek293T) 0.0542% [at 11.6 µM] | activity change, negative = cytotoxicity (JEG-3) -2.75% [at 11.6 µM] | activity change, negative = cytotoxicity (OV90) -1.56% [at 11.6 µM] | activity change, negative = cytotoxicity (PA-1) 0.948% [at 11.6 µM] | activity change, negative = cytotoxicity (SKOV3) 8.16% [at 11.6 µM] | activity change, negative = cytotoxicity (Tov-21-G) 2.04% [at 11.6 µM] | activity change, negative = cytotoxicity (Tov112D) 1.86% [at 11.6 µM]

C[C@@H]1O[C@@H](O[C@H]2[C@H](O[C@H]3[C@H](O[C@H]4CC[C@@]5(CO)C(CC[C@]6(C)C5CC=C5C7CC(C)(C)C[C@@H](O)[C@]7(C)CC[C@]56C)C4(C)C)O[C@H](C(=O)O)[C@@H](O)[C@@H]3O)OC[C@@H](O)[C@@H]2O)[C@H](O)[C@H](O)[C@H]1O (stereo partly drawn)
inactive: activity change, negative = cytotoxicity (Hek293T) -3.07% [at 11.6 µM] | activity change, negative = cytotoxicity (JEG-3) -1.11% [at 11.6 µM] | activity change, negative = cytotoxicity (OV90) -1.83% [at 11.6 µM] | activity change, negative = cytotoxicity (PA-1) 6.18% [at 11.6 µM] | activity change, negative = cytotoxicity (SKOV3) 0.621% [at 11.6 µM] | activity change, negative = cytotoxicity (Tov-21-G) 0.307% [at 11.6 µM] | activity change, negative = cytotoxicity (Tov112D) -0.127% [at 11.6 µM]

N[C@H]1C[C@H]1c1ccc(-c2cccc(O)c2)cc1
inactive: Potency (Hek293T) | Potency (JEG-3) | Potency (OV90) | Potency (PA-1) | Potency (SKOV3) | Potency (Tov-21-G) | Potency (Tov112D)
